Test [1] deals with Luciferin 4-monooxygenase (Photinus pyralis) (UniProt P08659). Nature of the test: CCTE_Simmons_QuantiLum_inhib_2: CCTE's Firefly Luciferase Inhibition Assay, Simmons Lab (AID 2283767).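 For AC50: potency for inhibitors that lower luciferase luminescence relative to DMSO.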 An outline of the steps: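 First, 5 ng purified luciferase in phosphate buffer with BSA is dispensed per well. Next, test chemicals (5 nM to 87.5 uM final, 0.5% DMSO) are added and incubated 30 min at 37C in darkness. Finally, luciferin reagent is injected and luminescence read kinetically.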
Chain of Luciferin 4-monooxygenase (Photinus pyralis) (P08659 whole entry, looked up): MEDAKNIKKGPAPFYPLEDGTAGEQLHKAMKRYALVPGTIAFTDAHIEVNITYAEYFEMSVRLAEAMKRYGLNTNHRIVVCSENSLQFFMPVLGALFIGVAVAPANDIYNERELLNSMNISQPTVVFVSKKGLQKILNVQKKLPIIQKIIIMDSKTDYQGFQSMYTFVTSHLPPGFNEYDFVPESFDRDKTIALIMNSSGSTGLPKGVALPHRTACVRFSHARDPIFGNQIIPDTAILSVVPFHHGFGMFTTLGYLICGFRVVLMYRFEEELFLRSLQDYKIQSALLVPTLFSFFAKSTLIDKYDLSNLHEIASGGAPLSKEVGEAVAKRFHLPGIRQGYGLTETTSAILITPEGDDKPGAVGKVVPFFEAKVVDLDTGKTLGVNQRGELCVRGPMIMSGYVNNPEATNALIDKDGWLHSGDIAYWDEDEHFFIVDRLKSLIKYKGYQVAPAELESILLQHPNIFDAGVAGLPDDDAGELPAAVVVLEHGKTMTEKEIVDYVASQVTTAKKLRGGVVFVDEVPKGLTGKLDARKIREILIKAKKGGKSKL

Test [2] is described as follows: ACEA_AR_antagonist_AUC_viability: ACEA Biosciences xCELLigence Real-Time Cell Analysis on Androgen Receptor Antagonism for Viability (AID 2283776).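 Note: area under impedance growth curve at 80 h after dosing as viability; hits lower the growth signal relative to DMSO meaning cytotoxicity.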 An outline of the steps: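 22Rv1 human prostate cancer cells were seeded on electrode plates, monitored overnight, then exposed to eight 1:4 dilutions from 100 uM final. Impedance-based growth kinetics at 80 h gave an AUC viability endpoint normalized to DMSO.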

The nature of test [3]: ACEA_AR_agonist_AUC_viability: ACEA Biosciences xCELLigence Real-Time Cell Analysis on Androgen Receptor Agonism for Viability (AID 2283775).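 For AC50: viability read 80 hours after compound addition.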 An outline of the steps:
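22Rv1 cells; impedance growth kinetics; 8-pt 1:4 dilutions from 100 uM top final, ≤0.5% DMSO; n = 2; 80 h read; AUC viability, loss-of-signal vs DMSO.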

Test [4] can be described thus: ArunA_NOG_BranchPointsPerNeurite: ArunA Biomedical's Neurite Outgrowth (NOG) Assay for Branch Points Per Neurite (AID 2283759). An outline of the steps:
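Automated image analysis traced neurites (processes >10 um) from valid cell bodies after Hoechst and βIII-tubulin staining. hNN cells from H9 embryonic stem cells, 48 h exposure. Fitted bidirectionally against DMSO.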

In test [5] the target is AR (gene 367) (UniProt P10275). Briefly: ACEA_AR_agonist_80hr: ACEA Biosciences xCELLigence Real-Time Cell Analysis on Androgen Receptor Agonism for Proliferation (AID 2283783).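 Note: hits increase impedance growth signal above DMSO baseline.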 The procedure: ACEA_AR_agonist is a cell-based, single-readout assay that uses 22Rv1, a human prostate cancer cell line, with measurements taken at 80 hours after chemical dosing in a 384-well plate, although TO5 and TO6 (mc0.srcf) used a 96-well plate. Differences in plate size can be ignored given data normalization.ACEA_AR_agonist_80hr is one of two assay component(s) measured or calculated from the ACEA_AR assay. It is designed to make measurements of real-time cell-growth kinetics, a form of growth reporter, as detected with electrical impedance signals by Real-Time Cell Electrode Sensor (RT-CES) technology.Data from the assay component ACEA_AR_agonist_80hr was analyzed in the positive analysis fitting direction relative to DMSO as the negative control and baseline of activity. Using a type of growth reporter, measures of the cells for gain-of-signal activity can be used to understand the signaling at the pathway-level as they relate to the geneAR Furthermore, this assay endpoint can be referred to as a primary readout, because this assay has produced multiple assay endpoints where this one serves a signaling function. To generalize the intended target to other relatable targets, this assay endpoint is annotated to the nuclear receptor intended target family, where the subfamily is steroidal.
Chain of AR (gene 367) (P10275 whole entry, looked up): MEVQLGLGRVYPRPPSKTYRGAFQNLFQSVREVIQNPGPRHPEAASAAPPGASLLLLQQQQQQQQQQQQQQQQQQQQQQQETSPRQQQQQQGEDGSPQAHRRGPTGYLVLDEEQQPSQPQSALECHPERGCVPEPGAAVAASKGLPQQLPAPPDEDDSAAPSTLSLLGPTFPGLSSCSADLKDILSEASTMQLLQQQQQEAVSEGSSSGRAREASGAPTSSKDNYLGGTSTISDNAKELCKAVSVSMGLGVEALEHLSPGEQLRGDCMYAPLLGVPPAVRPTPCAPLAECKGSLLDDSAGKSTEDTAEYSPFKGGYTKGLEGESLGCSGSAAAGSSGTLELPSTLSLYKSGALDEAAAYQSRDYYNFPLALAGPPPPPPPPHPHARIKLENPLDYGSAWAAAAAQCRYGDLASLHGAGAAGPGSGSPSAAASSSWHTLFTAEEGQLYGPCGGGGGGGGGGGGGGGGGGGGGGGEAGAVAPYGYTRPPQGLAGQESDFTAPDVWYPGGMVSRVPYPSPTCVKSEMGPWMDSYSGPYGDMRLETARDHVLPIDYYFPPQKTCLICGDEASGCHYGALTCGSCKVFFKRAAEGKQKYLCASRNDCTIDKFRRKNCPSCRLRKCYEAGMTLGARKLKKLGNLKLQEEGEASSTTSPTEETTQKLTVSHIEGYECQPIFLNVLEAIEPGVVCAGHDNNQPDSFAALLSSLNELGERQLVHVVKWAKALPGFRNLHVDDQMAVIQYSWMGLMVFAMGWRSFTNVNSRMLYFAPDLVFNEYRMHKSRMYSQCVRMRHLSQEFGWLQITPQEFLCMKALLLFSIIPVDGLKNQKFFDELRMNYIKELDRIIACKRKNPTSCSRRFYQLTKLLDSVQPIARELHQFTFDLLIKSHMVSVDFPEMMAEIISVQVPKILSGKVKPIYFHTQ
The xCELLigence system Multi-E-Plate stations were used to measure the time-dependent response to chemicals. Each compound was tested in an eight-point, 1:4 serial dilution series starting at a maximum final concentration of 100 uM. A maximum starting concentration of 0.5% DMSO was present in the 100 uM chemical samples and was diluted along with the test article dilution series. The screen was performed in biological duplicate using two separate, 96-well, E-Plates 96 for each dilution series (n = 2). Positive controls (MG132 and testosterone) and a negative control (assay media) were tested in quadruplicate on each testing plate. […] Reference compounds were tested with 8 concentrations with 1:5 serial dilutions. All screening was carried out by ACEA Biosciences, Inc. (San Diego, CA). 22Rv1 cells purchased from ATCC were maintained in media supplemented with 10% fetal bovine serum (FBS). Before screening, 22Rv1 cells were preconditioned in assay medium. Cells were then detached and seeded in E-Plates 96 in assay medium. After overnight monitoring of growth once every hour, compounds were added to […] cells and remained in the medium until the end of the experiment. Cellular responses were then recorded once every 5 min for the first 5 h, and once every hour for an additional 100 h.

For test [6], the target named is AR (gene 367) (UniProt P10275). Nature of the test: ACEA_AR_antagonist_80hr: ACEA Biosciences xCELLigence Real-Time Cell Analysis on Androgen Receptor Antagonism for Proliferation (AID 2283787).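 Note: hits lower the impedance growth signal relative to DMSO.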 An outline of the steps: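 Impedance-based real-time growth of 22Rv1 prostate cells, read 80 h after dosing. Eight concentrations, 1:4 series, top 100 uM final (0.5% DMSO), n = 2; signal decrease scored against DMSO.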

The subject of test [7] is zebrafish Androgen Receptor (AR), gene 100005148. Nature of the test: ATG_zfAR_XSP1: Attagene TRANS-FACTORIAL Multi-Species (XSP1) HepG2 Assay for zebrafish Androgen Receptor (AR) (AID 2283771). The procedure:
ATG_XSP1_multi-species_TRANS is a cell-based, multiplexed assay created by modifying the existing Attagene TRANS-FACTORIAL system to include a panel of nuclear receptors from some or all the following species: human (Homo sapiens), mouse (Mus musculus), frog (Xenopus laevis), zebrafish (Danio rerio), chicken (Gallus gallus), and turtle (Chrysemys picta). The ECOTOX-FACTORIAL format uses HepG2, a human liver cell line, with measurements taken at 24 hours after chemical dosing in a 24-well plate. Xsp1 included 3 nM 6-alpha-fluorotestosterone to partially stimulate the androgen receptor.ATG_zfAR_XSP1 is one of 29 assay components measured or calculated from the ATG_XSP1_multi-species_TRANS assay. It is designed to make measurements of mRNA induction, a form of inducible reporter, as detected with fluorescence intensity signals by Reverse transcription polymerase chain reaction (RT-PCR) and Capillary electrophoresis technology.The assay endpoint ATG_zfAR_XSP1 was analyzed in the positive analysis fitting direction relative to DMSO as the negative control and baseline of activity. […] Furthermore, this assay endpoint can be referred to as a primary readout, because this assay has produced multiple assay endpoints where this one serves a reporter gene function. […]

Test [8] deals with zebrafish Estrogen Receptor (ESR1), esr1 (gene 259252) (UniProt P57717). Briefly: ATG_zfER1_XSP1: Attagene TRANS-FACTORIAL Multi-Species (XSP1) HepG2 Assay for zebrafish Estrogen Receptor (ESR1) (AID 2283772). An outline of the steps:
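HepG2 cells transiently transfected with a GAL4-UAS reporter and chimeric zebrafish ER-Gal4, dosed 24 h with 3 nM 6-alpha-fluorotestosterone present. Reporter mRNA measured by RT-PCR and capillary electrophoresis; gain of signal versus DMSO.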

In test [9] the test system is zebrafish Estrogen Receptor (ESR2B), gene 317733. Nature of the test: ATG_zfER2b_XSP1: Attagene TRANS-FACTORIAL Multi-Species (XSP1) HepG2 Assay for zebrafish Estrogen Receptor (ESR2B) (AID 2283773). An outline of the steps: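 Medium contained 3 nM 6-alpha-fluorotestosterone. Reporter mRNA induction by exogenous zebrafish ER2b-Gal4 chimera was read 24 h post-dose in transiently transfected HepG2 cells, using RT-PCR, fluorescent labelling, HpaI digestion and capillary electrophoresis.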

For test [10], the system named is frog Estrogen Receptor (ESR2), gene 100174814. Briefly: ATG_frER2_XSP1: Attagene TRANS-FACTORIAL Multi-Species (XSP1) HepG2 Assay for frog Estrogen Receptor (ESR2) (AID 2283774). An outline of the steps:
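Reporter mRNA from a multiplexed TRANS system, measured by RT-PCR with fluorescent labelling and capillary electrophoresis, 24 hours after chemical exposure. Human HepG2 liver cells carried exogenous frog ER-Gal4 chimera; medium included 3 nM 6-alpha-fluorotestosterone; increases versus DMSO analysed.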

Inconclusive results are not listed. Active and inactive are the calls of the source. Rule for the calls: active = hit-call score of the fitted dose curve at least 0.9, where 1 is the maximum; inconclusive = response in the unintended direction; inactive = score below 0.9.

This passage reports outcome and AC50 results from PubChem BioAssay (EPA / NIEHS).

Chain of zebrafish Estrogen Receptor (ESR1), esr1 (gene 259252) (P57717 whole entry, looked up, the tested form may be a part): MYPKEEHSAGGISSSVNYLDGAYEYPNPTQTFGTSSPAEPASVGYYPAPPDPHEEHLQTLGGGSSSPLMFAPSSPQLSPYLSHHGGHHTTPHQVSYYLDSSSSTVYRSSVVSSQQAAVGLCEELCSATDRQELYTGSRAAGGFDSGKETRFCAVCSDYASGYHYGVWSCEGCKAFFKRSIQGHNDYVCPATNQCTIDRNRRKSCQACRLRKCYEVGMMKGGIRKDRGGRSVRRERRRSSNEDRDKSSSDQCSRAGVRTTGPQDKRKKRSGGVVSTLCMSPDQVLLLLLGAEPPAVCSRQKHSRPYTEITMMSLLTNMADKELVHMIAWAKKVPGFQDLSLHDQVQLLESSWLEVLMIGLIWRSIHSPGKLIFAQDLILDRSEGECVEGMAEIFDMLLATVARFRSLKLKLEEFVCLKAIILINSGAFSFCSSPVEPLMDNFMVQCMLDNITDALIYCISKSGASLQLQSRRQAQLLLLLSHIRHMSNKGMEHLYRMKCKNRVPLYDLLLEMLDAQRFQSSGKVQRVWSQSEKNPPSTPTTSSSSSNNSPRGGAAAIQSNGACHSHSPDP

Turning to `C[C@]12C=CC(=O)C=C1CC[C@@H]1[C@@H]2C(=O)C[C@@]2(C)[C@H]1CC[C@]2(O)C(=O)CO`, the compound was classed as inactive in test [1] and in test [2].

Usually AC50 stands for the concentration giving half of the maximal activity seen. For the compound `Cc1oc(-c2ccccc2)nc1CCOc1cccc2c1ccn2CCC(=O)O`, the call in test [1] was inactive. The figures for the AC50 in test [3] and in test [2] were 68.8 µM (active) and 65.7 µM (active), respectively.

Turning to `CCNc1cccc(C)c1`, the call in [1], in test [3] and in [2] was inactive.

`CCCc1cc(=O)[nH]c(=S)[nH]1`: the compound was called inactive in test [4], in test [1] and in [2].

In the case of `COC(=O)c1ccc(O)cc1`, the AC50 in [4] was 14.8 µM (active); in test [2] it was 12.7 µM (active). Moreover, the compound was classed as inactive in test [3].

With `O=c1c(O)c(-c2ccc(O)c(O)c2)oc2cc(O)cc(O)c12`, the AC50 in [4] was 8.06 µM (active); in test [1], 53.8 µM (active); in test [3], 17.8 µM (active).

`Cc1c(C(=O)O)c(O)cc2c1C(=O)c1c(O)c([C@@H]3O[C@H](CO)[C@@H](O)[C@H](O)[C@H]3O)c(O)c(O)c1C2=O`: the AC50 in test [1] was 18.5 µM (active). Also, the compound was classed as inactive in [2].

Consider `CCOc1ccc2c(c1)C(C)=CC(C)(C)N2`, for which the outcome in test [1] and in test [5] was inactive. Further, the AC50 in test [3] is 79.8 µM (active); in test [2], 89.5 µM (active); in [6], 72.2 µM (active).

`CCCCc1ccc2c(n1)[C@@H](c1ccc(OC)cc1C[C@H](C)C(=O)O)[C@H](C(=O)O)[C@H]2c1ccc2c(c1)OCO2`: the compound was classed as inactive in [4] and in test [3]. For the same compound, in test [2], the half-maximal activity concentration (AC50) is 19.9 µM (active).

As to `CNC(=O)[C@H]1O[C@@H](n2cnc3c(NCc4cc(Cl)ccc4OCc4cc(C)no4)ncnc32)[C@H](O)[C@@H]1N`, the result in test [1], in test [3], in test [2] and in [6] was inactive.

As to `CN[C@H]1CC[C@@H](c2ccc(Cl)c(Cl)c2)c2ccc(S(N)(=O)=O)cc21`, the AC50 in [1] was 10.7 µM (active); in test [3], 15.2 µM (active); in test [2], 15.7 µM (active); in test [6] it was 13.1 µM (active).

For `COc1ccc(C)cc1N`, the outcome in [1], in [3], in test [2] and in [6] was inactive.

In the case of `CCCCC(CC)COC(=O)CC(C(=O)OCC(CC)CCCC)S(=O)(=O)O` (stereo not drawn), the AC50 in [1] is 13.1 µM (active); in [3], 88.4 µM (active); in test [2], 85.2 µM (active).

Regarding `Nc1ccc(S(=O)(=O)c2ccc(N)cc2)cc1`, the call in test [1] and in [3] was inactive.

In the case of `CC1=C(/C=C/C(C)=C/C=C/C(C)=C/CO)C(C)(C)CCC1`, the compound was classed as inactive in test [1]. The values for the AC50 in test [3] and in test [2] were 72.2 µM (active) and 79.8 µM (active), respectively.

With `Cc1ccc(C)c(O)c1C`, the compound was called inactive in test [1], in [3], in test [2] and in test [6].

In the case of `CC(C)(C)c1cc(O)c(C(C)(C)C)cc1O`, the compound was classed as inactive in [1], in test [7], in test [8], in test [10] and in test [2]. The concentration at half-maximal activity (AC50) in [9] was 186 µM (active); in [3], 66.3 µM (active).
